Assay results: PubChem BioAssay (NCI)
Several values for one entry are separate records, joined by “and”; a condition that tells them apart may be missing. Equal entries are not always repeated. This is part of a sample that, as a whole, favours compounds with a hit. Of some 83,000 tested, about 20% had one in any assay.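 Step 1: grow cells in 96-well plates. Step 2: add test compound at a single concentration. Step 3: incubate 48 h. Step 4: record percent growth.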 Values without a mark were called inactive. Activity calls are given as the source filed them. How the source made its calls: active means growth percent below 10; inactive means the rest.

These molecules were tested on MDA-MB-468 breast (assay: NCI-60 one-dose screen, 48 h (100 = growth as untreated, 0 = no growth, -100 = all killed)). Conditions: 10 µM unless noted.

Row | Structure (SMILES) | growth
1 | O=C(/C=C/c1ccc(Cl)nc1)c1ccc(Cl)cc1Cl | 91.5%
2 | CCCc1cn(CC(=O)Nc2nc3ccccc3s2)nn1 | 110%
3 | COc1cc(C(=O)NC(=S)Nc2ccc3ccccc3c2)cc(OC)c1OC | 95.5%
4 | CC(=O)O.CC(=O)O.O.[Fe] | 100%
5 | Cc1ccc2sc3c(NCCN)nc4ccccc4c3c(=O)c2c1 | 56.8%
6 | CCCNC(=O)Oc1ccc(/C(=C(/C)Cc2ccc(OC)cc2)c2ccc(OCCCN(C)C)cc2)cc1 | 73.6%
7 | COC1C(O)CC(OC2CC(OC3CC(O[C@@H]4C(=O)c5c(cc6cc(OC7CC(OC8CC(O)C(O)C(C)O8)C(O)C(C)O7)c(C)c(O)c6c5O)CC4[C@H](OC)[C@@H](O)C(C)=O)OC(C)C3O)OC(C)C2O)OC1C (stereo not given in full) | -40.1% (active)
8 | CCCCCCOC(=O)CC1=C(C)/C(=C/c2[nH]c(-c3ccc[nH]3)cc2OC)N=C1C | -59.7% (active)
9 | O=C1c2cc3c(cc2-c2c1c1ccc(F)cc1c(=O)n2C[C@H](O)[C@H](O)[C@H](O)CO)OCO3 | -39.9% (active)
10 | O=C1/C(=C\c2cn(-c3ccccc3)nc2-c2ccc(-c3cccs3)cc2)CCc2ccccc21 | 36.1%
11 | CCCCCCCCCCCCCCCC(N)c1ccccc1 (stereo not given) | -82.2% (active)
12 | CC1CC2C3CCC4=CC(=O)CCC4(C)C3CCC2(C)C1(O)C(=O)CO (stereo not given) | 115%
13 | CCS/C(Nc1ccccc1)=C(\C#N)C(=O)N/N=C/c1ccc(Cl)cc1Cl | 19.6%
14 | COc1cc(/C=C/C(=O)c2cc(OC)c(OC)c(OC)c2)ccc1OCc1ccc(F)cc1 | 17.8%
15 | COc1ccc(-n2cc(COc3ccc4c5ccnc(C)c5n(CC(C)C)c4c3)nn2)cc1 | 35.3%
16 | Cc1c(C(=O)N[C@@H](Cc2ccccc2)C(=O)C(=O)NCc2ccc(F)cc2)[nH]c2ccccc2c1=O | 94.5%
17 | Oc1c(Cl)cc(Cl)cc1/C=N/Nc1nnc(N/N=C/c2cc(Cl)cc(Cl)c2O)c2ccccc12 | -29.9% (active)
18 | COc1ccc(N2CCN(CC(=O)N3CCN(c4nnc(-c5ccccc5)c(-c5ccccc5)n4)CC3)CC2)cc1 | 50.6%
19 | CN(C)CCS(=O)(=O)CCN(C)C | 105%
20 | CCn1c(C)nc([N+](=O)[O-])c1Sc1nc(N)nc2nc[nH]c12 | -11.2% (active)

Row | Structure (SMILES) | growth
21 | COCCOCCOCc1n(Cc2ccc3ccccc3n2)c2ccccc2[n+]1Cc1ccc2ccccc2c1 | -50.1% (active)
22 | COc1cc(CNC(=O)CSc2nc3ccccc3c(=O)n2Cc2cc(OC)c(OC)c(OC)c2)cc(OC)c1OC | 91.7%
23 | CC1=NN(c2cccc(Cl)c2)C(=O)/C1=C\c1cn(-c2nc(N3CCOCC3)nc(N3CCOCC3)n2)c2ccccc12 | 95.9%
24 | CN1C(=O)N(C)C2C1NC(=S)N2/N=C/C=C/c1ccccc1[N+](=O)[O-] (stereo not given) | 6.39% (active)
25 | O=C(O)Cc1ccc2c(c1)Cc1cccnc1O2 | 97.1%
26 | CSc1nc(=O)n(Cc2ccc(F)cc2)c(=O)n1Cc1ccc(C)cc1 | 112%
27 | COc1ccc(-c2nn(-c3ccc(NC(=O)c4cc(C(F)(F)F)cc(C(F)(F)F)c4)cc3)cc2-c2ccncc2)cc1Cl | 77.1%
28 | CC[C@H](C)[C@H](NC(=O)[C@@H](N)CCC(N)=O)C(=O)N[C@@H](Cc1ccc(O)cc1)C(=O)N[C@@H](CCCCN)C(=O)N[C@@H](CCCCN)C(=O)N[C@@H](Cc1ccc(O)cc1)C(=O)N[C@@H](CCCNC(=N)N)C(=O)N[C@H](C(=O)N[C@@H](Cc1c[nH]c2ccccc12)C(=O)N[C@@H](Cc1ccc(O)cc1)C(=O)N[C@@H](CCCNC(=N)N)C(=O)N[C@@H](CCCCN)C(=O)N[C@@H](C)C(=O)N[C@@H](Cc1c[nH]c2ccccc12)C(=O)N[C@@H](CCCCN)C(=O)N[C@H](C(=O)N[C@@H](CC(C)C)C(=O)NCC(=O)N[C@@H](CCCCN)C(=O)N[C@H](C(N)=O)C(C)C)C(C)C)[C@@H](C)O | 44.6%
29 | CS(=O)(=O)c1ccc2c(c1)c1c(n2Cc2ccc(Cl)cc2)CCCC1 | 50.4%
30 | O=c1[nH]c(=O)n(C2OC(CO)C(O)C2O)cc1I (stereo not given) | 102% and 123%
31 | COc1ccc2c(c1)C(=O)/C(=C/c1ncc([N+](=O)[O-])n1C)O2 | -12.4% (active)
32 | CCOc1cccc(C2CC(=O)Nc3cc4c(cc32)OCO4)c1 (stereo not given) | 34.2%
33 | CN1CCN(c2ccc3c(C(N)=O)c(NC(=O)c4ccc(C(C)(C)C)cc4)sc3c2)CC1 | 90.7%
34 | CCN(CC)CCCN1C(=O)c2c(c(C)c3c(oc4cc(OC)ccc43)c2C)C1=O | 116%
35 | Cc1ncc(C(=O)Nc2ccc(CN3CCN(C)CC3)c(C(F)(F)F)c2)cc1C#Cc1c(N)ncc2ccc(C#N)cc12 | 98.5%
36 | Oc1c(C(Nc2ccccc2Br)c2ccccc2)ccc2cccnc12 (stereo not given) | -4% (active)
37 | O=C(c1nc2ccccc2[nH]1)C1C(c2ccc(F)cc2)C2CC3CCCCC3N2[C@@]12C(=O)Nc1ccc(Cl)cc12 (stereo not given in full) | 41.6%
38 | COc1ccc(-c2cc3cnc4ccccc4c3oc2=O)cc1 | 99.8%
39 | O=C1/C(=C/c2cccc(Br)c2)COc2ccc(O)cc21 | 53.1%
40 | CN=C1C=C/C(=N/N=c2/ccn(O)cc2C)C=C1C | 83.1%
